PubChem BioAssay (NCATS)
Records with an inconclusive call do not appear. A call without a number means that no potency is given here. The source made the active and inactive calls. The call rests on the fitted dose curve; in most records, active means well fitted curve in the direction sought with a large enough effect; inconclusive means small, poorly fitted or top-dose-only effect, or another doubt; inactive means no such curve, though single readings can be large; an effect the other way counts as inactive or inconclusive.

How the values were obtained:
[1] = target: Aldehyde dehydrogenase, mitochondrial (Homo sapiens) (UniProt P05091); test: qHTS for Inhibitors of the Aldehyde Dehydrogenase Family (ALDH2) Primary screen (AID 2061308); conditions: ALDH2 enzyme inhibition qHTS, 1536-well; series mostly up to 56 µM; further: nearly all actives have a fitted effect of over 55% in size
[2] = target: Retinaldehyde dehydrogenase 3 (Homo sapiens) (UniProt P47895); test: qHTS for Inhibitors of the Aldehyde Dehydrogenase Family (ALDH1A3) Primary screen (AID 2061315); conditions: ALDH inhibition qHTS; series mostly up to 56 µM

Row | Compound | Potency [1] | Potency [2]
1 | Clc1ccccc1CSc1nc2ncc(Br)cc2[nH]1 | inactive | inactive
2 | C=C1C(=O)O[C@H]2/C=C(/C)[C@@H](OC(C)=O)C/C=C(\C)C[C@@H](OC(=O)/C(=C/C)COC(=O)/C(=C/C)CO)[C@@H]12 | inactive | inactive
3 | COc1ccc(OC)c(NC(=O)C(OC(=O)CNC(=O)c2ccccc2)c2ccccc2)c1 (stereo not drawn) | inactive | inactive
4 | N=c1c2c(ncn1CCN1CCOCC1)Oc1ccc3ccccc3c1C2c1ccccc1 (stereo not drawn) | inactive | inactive
5 | NC(=O)c1ccc(-c2noc(-c3ccccc3F)n2)cc1 | inactive | inactive
6 | O=C(OCC#CCSc1nnc(-c2ccc3ccccc3c2)o1)c1ccccc1 | inactive | inactive
7 | Cc1nc(CCNc2ncnc3ccc(-c4ccc5c(c4)OCO5)cc23)cs1 | inactive | inactive
8 | c1nc(NCCC2CCCO2)c2cc(-c3ccc4c(c3)OCO4)ccc2n1 (stereo not drawn) | inactive | inactive
9 | Cc1cc(C)nc(NC(=S)N2CCN(C3=Nc4ccccc4Oc4ccccc43)CC2)c1 | inactive | inactive
10 | Cc1cc2c(s1)c1cnn(Cc3ccc(C(F)(F)F)cc3F)c(=O)c1n2C | inactive | inactive
11 | Nc1cccc(OCCn2c(CCNC(=O)C3CCCCC3)nc3ccccc32)c1 | inactive | inactive
12 | Cc1cccc(-c2ccc3ncnc(NCc4cc(C)cs4)c3c2)c1 | inactive | inactive
13 | O=C1CCc2cc(S(=O)(=O)Nc3cccc(-c4ccccc4)c3)ccc2N1 | inactive | inactive
14 | CC(C)(C)c1ccc(-n2cnc3cc(C(=O)N4CCCCC4)ccc32)cc1 | inactive | inactive
